Bioassay records as filed in PubChem BioAssay.
DT40 TDP1 CPT: DT40-hTDP1 cell growth loss with CPT | chicken DT40 Tdp1-/-;hTDP1 cells + 20 nM CPT, ATP luminescence, 48 h | Potency, µM (top dose mostly 46.2 µM), hits mostly inhibitors | 420,000 tested, 12% active | AID 686979; further: nearly all actives have a fitted effect of over 55% in size
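Chicken DT40 Tdp1-/- cells stably complemented with human TDP1 were seeded at 400 cells/well in medium containing 20 nM camptothecin, exposed to pin-transferred compounds, and grown at 37 °C for at least 48 hr. Viability was read as ATP luminescence.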
S2 tox: reduces viability in counter-screen for ATXN expression inhibitors. S2 cells (HEK-293 line with an ATXN2-luciferase reporter) viability, CellTiter-Fluor protease fluorescence, 24 h. Potency, µM (top dose mostly 56.7 µM), hits mostly cytotoxic. 400,000 tested, 0.49% active; further: nearly all actives have a fitted effect of over 40% in size
HepG2 tox: counter-screen for TGF-b inhibitors: cytotoxicity in HepG2 cells; 410,000 tested, 0.76% active; AID 588856; Potency, µM (highest dose often 46.1 µM), most hits filed as cytotoxic; HepG2 CAGA-GFP viability, ATP luminescence, 18 h
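HepG2 CAGA-GFP cells (1000/well, DMEM with 1% FBS) received compound, then TGF-beta at 500 pg/mL final, and were incubated 18 hours at 37 degrees C. Viability was read by CellTiter-Glo luminescence. Media-only wells were set as complete cell-killing and DMSO as no toxicity.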
ATXN2 expr inh: ATXN2 expression inhibition; 360,000 tested, 0.72% active; HEK-293 ATXN2-luciferase reporter, luminescence, 24 h; Potency, µM (titrated, usually from 57 µM), most hits filed as inhibitors; AID 1745845; further: nearly all actives have a fitted effect of over 55% in size
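qHTS (up to 57 uM final) was run with 24 h compound exposure of reporter cells at 37 °C. Each well was multiplexed: SteadyGlo luminescence measured ATXN2-luciferase expression after a fluorogenic Gly-Phe-AFC viability readout (25 uM final).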
DT40 TDP1 no CPT: qHTS for Inhibitors of human tyrosyl-DNA phosphodiesterase 1 (TDP1): qHTS in cells in absence of CPT | 420,000 tested, 15% active | DT40 Tdp1-/- hTDP1 cells, no CPT, ATP luminescence, 48 h | AID 686978, 2013 | Potency, µM (top dose mostly 46.2 µM), most hits filed as inhibitors; further: nearly all actives have a fitted effect of over 55% in size
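Compound effects on proliferation are scored in DT40 Tdp1-/-;hTDP1 cells in the absence of CPT. ATP levels (CellTiter-Glo luminescence) are recorded after a ≥48 hr, 37 °C incubation.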
TGFb inhibitor: TGF-b pathway inhibition; HepG2 CAGA-GFP TGF-b/SMAD3 reporter, GFP fluorescence, 18 h; TGF-beta stimulated, 500 pg/mL final; Potency, µM (doses to about 46.1 µM), actives largely listed as inhibitors; 410,000 tested, 1.2% active; AID 588855; further: nearly all actives have a fitted effect of over 65% in size
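First, reporter cells (HEPG2 CAGA-GFP) rested 2 h at 37 degrees C. Next, compounds were pinned in and TGF-beta added to 500 pg/mL final. After 18 h, GFP was imaged per cell and summed per well.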
Numbers stand for hits; 0 = inactive; ? = inconclusive; - = no result shown; [ ] = remark or other dose. Hits are enriched below; roughly 17% of the tested compounds scored in any of these assays. The call rests on the fitted dose curve; in most records, active means well fitted curve in the direction sought with a large enough effect; inconclusive means small, poorly fitted or top-dose-only effect, or another doubt; inactive means no such curve, though single readings can be large; an effect the other way counts as inactive or inconclusive.

SMILES | DT40 TDP1 CPT | S2 tox | HepG2 tox | ATXN2 expr inh | DT40 TDP1 no CPT | TGFb inhibitor
CCOc1cc(/C=N/NC(=O)CCCC(=O)NC2CCCCC2)ccc1O | 0 | 0 | 0 | 0 | 0 | 0
CCC1CCCCN1CCCNC(=O)c1cn(CC)c2ccc(S(=O)(=O)N3CCc4ccccc4C3)cc2c1=O (configuration not stated) | ? | 0 | 0 | 0 | ? | 0
Oc1c(Cl)cc(Cl)c2c1NCCC2 | 6.5µM | ? | 0 | ? | 10µM | 14µM
O=C(Nc1ccccc1-c1nc2ccccc2[nH]1)c1ccc(S(=O)(=O)N2CCCCC2)cc1 | 0 | 0 | 0 | 0 | 0 | 0
Cc1ccc(NC(=O)CSc2nccn(-c3ccc4c(c3)OCCO4)c2=O)cc1 | 23µM | 0 | 0 | 0 | 18µM | 0
NS(=O)(=O)c1ccc(CCNS(=O)(=O)c2cccc(C(=O)O)c2)cc1 | 0 | 0 | 0 | 0 | 0 | 0
CN(Cc1ccccc1)C(=O)c1cccc(NC(=O)Cc2ccc(NC(=O)C3CCN(S(=O)(=O)c4cccc([N+](=O)[O-])c4)CC3)cc2)c1 | 0 | 0 | 0 | 0 | 0 | 0
O=Cc1ccc(/C=C2\C=Cc3ccccc32)cc1 | 5.62µM | - | 0 | - | 6.31µM | 3.55µM
Cc1cc(C(F)(F)F)nn1CC(=O)N(C)C1CCCCC1 | 0 | 0 | 0 | 0 | ? | 0
CC(C)c1ccc(CNCCSc2nnnn2C)cc1 | 0 | 0 | 0 | 0 | 0 | 0
CC1=NN(c2ccccc2)C(=O)/C1=C/c1c(O)n(-c2ccc(F)cc2)[nH]c1=O | 0 | 0 | 0 | 0 | 0 | ?
COC(=O)c1ccc2nc(-c3ccc(F)cc3)c(Cc3ccccc3OC)n2c1 | 21µM | ? | - | 0 | 18µM | -
CCOC(=O)c1c2c(n(C)c1C)C(=O)C(=O)c1ccc(Br)cc1-2 | 1.5µM | ? | 0 | ? | 2.1µM | ?
Clc1ccccc1-c1cc2nc(NCc3ccco3)ccn2n1 | ? | 0 | 0 | 0 | ? | 0
COc1ccc(-c2nc3cnc(N4CCNCC4)nc3n(-c3ccccc3)c2=O)cc1 | 20.6µM | - | - | - | 14.6µM | -
Cc1ccccc1NC(=O)Nc1ccccc1Br | 10.3µM | 0 | 0 | 0 | ? | 0
CCC(=O)NCCSc1c[nH]c2ccccc12 | 0 | 0 | 0 | 0 | 0 | 0
O=C(c1cc(-c2ccncc2)nc2ccc(Br)cc12)N1CCN(Cc2ccc3c(c2)OCO3)CC1 | ? | ? | 0 | 0 | 23.1µM | 0
O=C(O)c1ccccc1SC1CC(=O)N(c2cccc3ccccc23)C1=O (configuration not stated) | 1.8µM | 0 | 0 | 0 | 2.6µM | 0
CCOc1ccc(Nc2nc(N(C)c3ccccc3)nc(N)c2[N+](=O)[O-])cc1 | 0 | 0 | 0 | 0 | 0 | 0
O=C(NCc1ccccc1)c1ccc(C(=O)N(C2CCCCC2)C2CCCCC2)cc1 | 23.1µM | 0 | 0 | ? | ? | 0
O=C(COc1ccc2ccccc2c1)Nc1ccncc1 | ? | 0 | 0 | 0 | 16.4µM | 0
NCCNc1ccc([N+](=O)[O-])c(NC2CC2)c1 | ? | ? | 0 | 0 | ? | 0
CC(C)n1c(-c2ccco2)csc1=Nc1cccnc1 | 11.2µM | 0 | 0 | 0 | ? | 0
